HEK293 tox: kills HEK 293 cells; HEK 293 viability, ATP luminescence (CellTiter-Glo), 48-72 h; Potency, µM (highest dose often 115 µM), most hits filed as inhibitors; 94,000 compounds, 6.6% hits; AID 1345083; also: nearly all actives have a fitted effect of over 60% in size
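Pintool-delivered compounds were incubated with HEK 293 cells (250 cells/well) at 37 degree Celsius for 48 or 72 hr. ATP-dependent luminescence (CellTiter-Glo) then reported remaining viable cells.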
NIH3T3 tox: kills NIH 3T3 cells; NIH 3T3 viability, CellTiter-Glo ATP luminescence, 48-72 h; Potency, µM (highest dose often 96.7 µM), hits mostly inhibitors; 94,000 compounds, 4.3% hits; AID 1345082; also: nearly all actives have a fitted effect of over 55% in size
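Cytotoxicity is measured as loss of cellular ATP: NIH 3T3 cells (400/well) are exposed to compound for 48 or 72 hr at 37 °C, then CellTiter-Glo luminescence is imaged after 10 min at room temperature.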
NPR1 antag: antagonists of human natriuretic peptide receptor Npr1 | AID 1347048 | 76,000 compounds, 1.6% hits | HEK293 hNpr1 GloSensor cGMP, ANP-stimulated luminescence | Potency, µM (top dose mostly 46.3 µM), most hits filed as inhibitors | P16066; calls by dose curve; also: nearly all actives have a fitted effect of over 60% in size
Target sequence (P16066 whole entry, looked up): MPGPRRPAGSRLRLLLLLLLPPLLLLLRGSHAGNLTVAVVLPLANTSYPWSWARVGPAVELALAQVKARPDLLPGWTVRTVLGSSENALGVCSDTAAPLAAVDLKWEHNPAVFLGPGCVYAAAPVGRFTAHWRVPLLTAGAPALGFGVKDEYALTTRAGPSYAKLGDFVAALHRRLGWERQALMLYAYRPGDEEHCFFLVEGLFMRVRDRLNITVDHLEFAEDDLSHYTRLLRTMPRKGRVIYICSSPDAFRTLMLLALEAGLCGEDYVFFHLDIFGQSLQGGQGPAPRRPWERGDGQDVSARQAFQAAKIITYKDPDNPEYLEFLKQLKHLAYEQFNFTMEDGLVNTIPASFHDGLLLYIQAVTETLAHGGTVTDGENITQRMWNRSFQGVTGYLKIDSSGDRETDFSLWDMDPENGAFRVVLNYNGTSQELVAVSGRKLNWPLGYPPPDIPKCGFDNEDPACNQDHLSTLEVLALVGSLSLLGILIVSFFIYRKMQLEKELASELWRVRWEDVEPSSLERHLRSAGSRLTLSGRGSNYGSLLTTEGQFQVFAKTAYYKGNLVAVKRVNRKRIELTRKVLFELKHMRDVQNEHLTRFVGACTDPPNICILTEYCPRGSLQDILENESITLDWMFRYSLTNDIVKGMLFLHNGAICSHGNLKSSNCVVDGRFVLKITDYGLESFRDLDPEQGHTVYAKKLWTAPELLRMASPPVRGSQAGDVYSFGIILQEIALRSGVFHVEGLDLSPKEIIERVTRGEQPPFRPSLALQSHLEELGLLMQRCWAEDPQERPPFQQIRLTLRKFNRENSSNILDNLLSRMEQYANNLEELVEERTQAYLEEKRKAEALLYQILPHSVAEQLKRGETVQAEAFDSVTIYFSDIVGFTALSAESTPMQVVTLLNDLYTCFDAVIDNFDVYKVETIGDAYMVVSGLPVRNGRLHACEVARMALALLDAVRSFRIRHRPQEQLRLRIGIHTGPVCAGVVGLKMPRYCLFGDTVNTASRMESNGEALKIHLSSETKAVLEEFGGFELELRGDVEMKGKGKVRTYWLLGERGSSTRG
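HEK293 cells stably expressing human Npr1 and cGMP GloSensor pGS-40F, loaded 2 h with 2% GloSensor reagent, given compound 30 min at room temperature. Luminescence read before and 20 min after 0.1 nM hNppA.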
FLuc inh: blocks purified firefly luciferase enzyme activity | P08659 | purified P. pyralis luciferase, luminescence, biochemical | Potency, µM (top dose mostly 115 µM), actives largely listed as inhibitors | 76,000 compounds, 2.5% hits | AID 1347043; also: nearly all actives have a fitted effect of over 65% in size
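Luminescence read by CCD imaging after purified firefly luciferase (10nM final) was added to substrate buffer holding 10uM D-luciferin and 10uM ATP, pH 7.5, pre-dosed with compound.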
Each line names hits and unclear results; the compound was inactive in the other large screens. Hits are enriched below; roughly 11% of the tested compounds scored in any of these assays. Unless noted, calls follow the shape of the dose curve; as a rule, active = well fitted curve in the direction sought with a large enough effect; inconclusive = small, poorly fitted or top-dose-only effect, or another doubt; inactive = no such curve, though single readings can be large; an effect the other way counts as inactive or inconclusive.

Cc1nnc(-c2cc(Nc3cccc(N(C)C)c3)ccn2)n1C1CCCCC1	HEK293 tox 89µM, NIH3T3 tox inconclusive
COCCNC(=O)C1CC(=O)N(C2CN(S(=O)(=O)Cc3ccccc3)C2)C1 (centres undefined)	none (no result: NPR1 antag, FLuc inh)
COc1ccc(CN2C(=O)COC[C@H]2C(=O)NCc2ccc(F)cc2F)cc1	none
CC1=C[C@@H](CNC(=O)c2cncnc2)[C@H](C(C)C)C[C@H]1Cc1nnc(-c2ccncc2)o1	HEK293 tox 79µM, NIH3T3 tox inconclusive
O=c1c2c(n(Cc3cccnc3)n1-c1ccccc1)CN(CC1CC1)CC2	NIH3T3 tox 28.2µM
CCCc1nc(NCc2c(F)ccc(OC)c2F)c2cnn(C)c2n1	HEK293 tox inconclusive, NIH3T3 tox inconclusive, NPR1 antag inconclusive
COC(=O)N1CCc2nc(-c3ccc(OC)cc3)nc(-c3ccccc3)c2C1	HEK293 tox inconclusive, NIH3T3 tox inconclusive
CC(=O)N1CCN(Cc2ccccc2-c2ccccc2F)CC1	NIH3T3 tox inconclusive (no result: NPR1 antag, FLuc inh)
CC(C)Cn1c(=O)c(C(=O)N2CCN(C(=O)c3ccccc3F)CC2)nc2cccnc21	none (no result: NPR1 antag, FLuc inh)
COCC(=O)N1CCC(c2noc(COc3ccc(F)cc3)n2)CC1	none (no result: NPR1 antag, FLuc inh)
COc1ccccc1-n1c(=O)c(C(=O)NCC(F)F)nc2cccnc21	none (no result: NPR1 antag, FLuc inh)
CCC(CC)C(=O)N1CCC2(CC1)CC(N(Cc1ccc(F)cc1)C1CC1)CCO2 (centres undefined)	HEK293 tox 39.8µM, NIH3T3 tox inconclusive
COc1cccc(-c2ccc(C(=O)N3CCC(NC(=O)c4ccccc4C)CC3)cc2)c1	HEK293 tox inconclusive, NIH3T3 tox 39.8µM (no result: NPR1 antag, FLuc inh)
CN1c2cc(C(=O)Nc3cccc(OC(F)(F)F)c3)ccc2C(=O)N2CCCC21 (centres undefined)	HEK293 tox inconclusive, NIH3T3 tox 35.5µM
CC(C)c1ccc(Nc2n[nH]c(C(O)C3CC3)n2)cc1 (centres undefined)	HEK293 tox inconclusive, NIH3T3 tox inconclusive, FLuc inh 15.8µM
CCc1ccc(N2CC(c3noc(-c4cccc(OC)c4OC)n3)CC2=O)cc1 (centres undefined)	HEK293 tox 79.4µM, NIH3T3 tox 28.2µM
Cc1ccc2nc(CO[C@H]3CN(c4ccc(C#N)cn4)C[C@H]3F)[nH]c2c1	none
COC1=C(C(=O)OCc2ccccc2)N(c2c(C)cccc2C)[S+](=O)([O-])c2ccccc21	HEK293 tox inconclusive (no result: NPR1 antag, FLuc inh)
CC1=C[C@@H](CN2CCN(CCO)CC2)[C@H](C(C)C)C[C@H]1Cc1nnc(-c2ccncc2)o1	HEK293 tox 45µM, NIH3T3 tox inconclusive
COc1ccc(CN2CC[C@H](c3nc4ccc(C)cc4[nH]3)C2)cc1	HEK293 tox 79µM, NIH3T3 tox 79µM
O=C(CCc1ccccc1)N1CCC(N2CC3CC(C2)[C@H]2CCCC(=O)N2C3)CC1 (some centres undefined)	none
O=C(Nc1cccs1)N1CCNc2cnc(Nc3cccc(C(F)(F)F)c3)nc2C1	HEK293 tox 79.4µM, NIH3T3 tox 79.4µM
CC(=O)N1C2CCC1CN(c1ccc(C(F)(F)F)cc1)C2	NIH3T3 tox inconclusive (no result: NPR1 antag, FLuc inh)
Cc1ccccc1S(=O)(=O)N1CCn2c(n[nH]c2=O)C1	none
CN1CC(=O)N(c2ccc(Cl)cc2)Cc2c1ncnc2N1CCC(c2ccccc2)CC1	HEK293 tox inconclusive, NIH3T3 tox inconclusive
Cc1nn(C)c2nc(-c3ccccn3)nc(NCC(c3ccco3)N(C)C)c12 (centres undefined)	HEK293 tox 28.2µM, NIH3T3 tox inconclusive
OC(c1nc(Nc2cccc(C(F)(F)F)c2)n[nH]1)C1CC1 (centres undefined)	HEK293 tox inconclusive, NIH3T3 tox inconclusive, FLuc inh inconclusive
CCOc1ccccc1NC(=O)N1CCCC(c2noc(COc3ccccc3F)n2)C1 (centres undefined)	HEK293 tox inconclusive, NIH3T3 tox inconclusive
Cc1ccccc1Cn1cc(-c2ccncc2)cc1C(=O)N(C)Cc1ccco1	HEK293 tox inconclusive, NIH3T3 tox inconclusive
CCCCOc1c(CNC(C)c2ncccc2C)cccc1OC (centres undefined)	HEK293 tox 40µM, NIH3T3 tox 28µM
Cc1ccc(C)c(C(=O)N[C@@H]2CN(Cc3ccccn3)C[C@H]2CN(C)C)c1	HEK293 tox 79.4µM
O=C(CCc1ccc(CC2CCN(Cc3ccncc3)CC2)cc1)NC1CC1	HEK293 tox inconclusive (no result: NPR1 antag, FLuc inh)
O=C(c1ccc(Cl)nc1)N1CCN(C(=O)c2cccc(-c3ccccn3)c2)CC1	none (no result: NPR1 antag, FLuc inh)
COc1ccccc1-c1cnc(Nc2cccnc2OC)c2c1CCO2	HEK293 tox 28.2µM, NIH3T3 tox inconclusive, FLuc inh inconclusive
O=C(Cc1c[nH]c2ncc(-c3ccccc3)cc12)NCCN1CCOCC1	NIH3T3 tox inconclusive
COc1ccc(CN2C=C(C(=O)OCc3nc(C4CC4)no3)C(C)=NS2(=O)=O)cc1	HEK293 tox inconclusive, NIH3T3 tox inconclusive
CCn1ccc(C(=O)NC2CCCN(c3cc(-c4ccc(Cl)cc4)[nH]n3)C2)n1 (centres undefined)	HEK293 tox inconclusive, NIH3T3 tox inconclusive, FLuc inh 35µM
CCC(CC)Nc1ncnc2c1CN(C1CCCNCC1)C(=O)CN2C (centres undefined)	none (no result: NPR1 antag, FLuc inh)
CCc1nc2c(c(-c3ccc(O)cc3)n1)CN(C(=O)C1CCCC1)CC2	HEK293 tox 40µM, NIH3T3 tox inconclusive (no result: NPR1 antag, FLuc inh)
CCS(=O)(=O)N1CCCCCCNC(=O)[C@@H]2C[C@@H](C(=O)NCCc3c[nH]c4ccccc34)C[C@@H]21	HEK293 tox 35µM
CN(C)C(=O)NCc1cc2n(n1)CCN(Cc1cn[nH]c1-c1ccccc1)C2	none
Cc1c(F)cccc1NC(=O)N1CCCC(c2noc(COc3ccccc3F)n2)C1 (centres undefined)	HEK293 tox inconclusive, NIH3T3 tox inconclusive, NPR1 antag inconclusive, FLuc inh 14.1µM
CN(C)C[C@@H]1CN(Cc2ccncc2)C[C@H]1NC(=O)c1ccoc1	none
CN1CCCC2(C1)CN(C)c1ccc(C(=O)Nc3ccccc3)cc12 (centres undefined)	HEK293 tox inconclusive, NIH3T3 tox inconclusive
Cc1ncsc1C(=O)N1CCNc2cnc(Nc3cccc(C(F)(F)F)c3)nc2C1	HEK293 tox inconclusive, NIH3T3 tox inconclusive, NPR1 antag inconclusive
CN(Cc1cc(C[C@H]2CNCC[C@H]2CC(=O)N2CCN(c3ccccc3)CC2)no1)c1ccccc1	HEK293 tox inconclusive, NIH3T3 tox 20µM
O=C(c1ccc(Cl)cc1)N1CC2(CCN(Cc3c[nH]c4ccccc34)CC2)Cc2ccccc21	HEK293 tox 20µM, NIH3T3 tox 11µM (no result: NPR1 antag, FLuc inh)
COc1ccc(-c2cccc(C(=O)N3CCC(NC(=O)c4ccccc4Cl)CC3)c2)nn1	HEK293 tox inconclusive (no result: NPR1 antag, FLuc inh)
C[C@@H]1CN(c2cc(C3CC3)ncn2)C[C@@]1(O)C1CCC1	HEK293 tox inconclusive
COc1ccccc1NC(=O)c1cc2c(n1C)CCN(Cc1cccc(C)c1)C2	HEK293 tox inconclusive, NIH3T3 tox inconclusive, FLuc inh 32µM
Cc1cc(F)ccc1OC1CN(Cc2ccc(C#N)cc2)C1	HEK293 tox 63µM, NIH3T3 tox inconclusive
CCOc1ccc(C(=O)N2CC(c3nnc(C(C)C)o3)C3(CCOCC3)C2)cc1 (centres undefined)	none
